Data reported in PubChem BioAssay (EPA / NIEHS).
Results filed as inconclusive are left out. The source made the active and inactive calls. How the source made its calls, unless noted: active means hit-call score of the fitted dose curve at least 0.9, where 1 is the maximum; inactive means score below 0.9.

What was measured:
[1] = molecular target: Nucleoli Translocation, AR (gene 367) (UniProt P10275); assay: UPITT_HCI_U2OS_AR_TIF2_Nucleoli_Antagonist: University of Pittsburgh U2OS Androgen Receptor-Transcriptional Intermediary Factor 2 (AR-TIF2) Antagonism High Content Imaging Assay for Nucleoli Translocation (AID 2283997; active means hit-call score of the fitted dose curve at least 0.9, where 1 is the maximum)
Chain of Nucleoli Translocation, AR (gene 367) (P10275 whole entry, looked up, the tested form may be a part): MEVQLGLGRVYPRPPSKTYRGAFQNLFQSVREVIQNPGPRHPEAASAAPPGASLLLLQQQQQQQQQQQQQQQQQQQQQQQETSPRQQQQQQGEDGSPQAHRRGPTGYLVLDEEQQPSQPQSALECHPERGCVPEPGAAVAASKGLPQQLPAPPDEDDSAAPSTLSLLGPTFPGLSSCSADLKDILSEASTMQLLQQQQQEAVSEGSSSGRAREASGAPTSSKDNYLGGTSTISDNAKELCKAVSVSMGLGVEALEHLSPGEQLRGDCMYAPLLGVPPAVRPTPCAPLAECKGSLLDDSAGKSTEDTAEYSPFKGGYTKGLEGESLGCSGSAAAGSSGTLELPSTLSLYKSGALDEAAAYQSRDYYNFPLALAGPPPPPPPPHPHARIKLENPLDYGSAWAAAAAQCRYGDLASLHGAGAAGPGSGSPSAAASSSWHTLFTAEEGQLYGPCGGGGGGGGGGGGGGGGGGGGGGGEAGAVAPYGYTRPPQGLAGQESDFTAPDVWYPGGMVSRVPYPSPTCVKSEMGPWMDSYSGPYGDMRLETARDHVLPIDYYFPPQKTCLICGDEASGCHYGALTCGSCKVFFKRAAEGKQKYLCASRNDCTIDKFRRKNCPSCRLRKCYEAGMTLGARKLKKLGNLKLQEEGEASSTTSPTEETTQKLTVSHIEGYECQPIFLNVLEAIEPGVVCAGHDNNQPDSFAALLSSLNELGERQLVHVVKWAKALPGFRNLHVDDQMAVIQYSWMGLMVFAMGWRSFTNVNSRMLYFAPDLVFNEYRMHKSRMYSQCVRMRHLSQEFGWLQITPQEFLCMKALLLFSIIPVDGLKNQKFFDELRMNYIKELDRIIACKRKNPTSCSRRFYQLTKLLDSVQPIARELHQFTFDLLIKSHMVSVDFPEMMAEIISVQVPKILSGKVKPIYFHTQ
How it was run: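 Compounds are added at 20 uM final concentration in 0.2% DMSO to U2OS cells carrying AR-RFP and TIF2-GFP fusions. Nucleolar AR-RFP fluorescence is then quantified by automated imaging. Antagonism is fitted positively against DHT baseline.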

[2] = molecular target: Ratio of Nucleoli Translocation and Cytoplasm, AR (gene 367) (UniProt P10275); assay: UPITT_HCI_U2OS_AR_TIF2_Nucleoli_Cytoplasm_Ratio_Antagonist: University of Pittsburgh U2OS Androgen Receptor-Transcriptional Intermediary Factor 2 (AR-TIF2) Antagonism High Content Imaging Assay for Ratio of Nucleoli Translocation and Cytoplasm (AID 2283999; active means hit-call score of the fitted dose curve at least 0.9, where 1 is the maximum;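 further: antagonists lower the DHT-driven ratio of nucleolar to cytoplasmic red signal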)
Chain of Ratio of Nucleoli Translocation and Cytoplasm, AR (gene 367) (P10275 whole entry, looked up): as the sequence (P10275 whole entry, looked up, the tested form may be a part) above
How it was run: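 This antagonist-mode endpoint tracks AR-RFP localisation, the nucleolus-to-cytoplasm intensity ratio, in TIF2-GFP-coexpressing U2OS cells. DMSO stays at or below 0.5%; testing spans 20 uM single-dose and 0.195–50 uM series, with DHT setting the activity baseline.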

[3] = molecular target: Ratio of Nucleoli Translocation and Cytoplasm, AR (gene 367) (UniProt P10275); assay: UPITT_HCI_U2OS_AR_TIF2_Nucleoli_Cytoplasm_Ratio_Agonist: University of Pittsburgh U2OS Androgen Receptor-Transcriptional Intermediary Factor 2 (AR-TIF2) Agonism High Content Imaging Assay for Ratio of Nucleoli Translocation and Cytoplasm (AID 2284000; active means hit-call score of the fitted dose curve at least 0.9, where 1 is the maximum;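 further: hits raise the red nucleolar to cytoplasm ratio above vehicle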)
How it was run: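 Human osteosarcoma U2OS line, AR-RFP plus TIF2-GFP; compounds 0.195–50 uM final, 0.5% DMSO. Readout: nucleolar/cytoplasmic RFP ratio by HCI, positive direction vs DMSO baseline.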

[4] = CCTE_Shafer_MEA_dev_firing_rate_mean: CCTE's Neural Network Formation Assay for Mean Firing Rate, Shafer Lab (AID 2284031);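 further: curve fitted for loss of firing so AC50 reflects decreased mean firing rate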
How it was run: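 Extracellular spike frequency, AUC over DIV 5–12 recordings, in rat cortical neuron MEA cultures dosed from plating; loss direction vs DMSO.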

[5] = CCTE_Shafer_MEA_dev_per_burst_spike_percent: CCTE's Neural Network Formation Assay for Percent of Spikes in a Burst, Shafer Lab (AID 2284032);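 further: fitted as a decrease in burst spike percentage below DMSO baseline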
How it was run: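 Value is trapezoidal AUC over recordings on days 5, 7, 9 and 12 of the well-mean fraction of spikes falling in single-electrode bursts; rat cortical cultures exposed continuously from plating, treatment renewed DIV 5 and 9, fitted downward against DMSO.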

[6] = CCTE_Shafer_MEA_dev_active_electrodes_number: CCTE's Neural Network Formation Assay for Number of Active Electrodes, Shafer Lab (AID 2284040; active means hit-call score of the fitted dose curve at least 0.9, where 1 is the maximum;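 further: potency for loss of active electrodes versus DMSO so lower counts are hits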)
How it was run: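 Developing rat cortical networks on MEAs, exposed DIV 0–12. Value is the AUC of active-electrode counts (≥5 spikes/min) from days 5, 7, 9, 12, relative to DMSO.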

[7] = CCTE_Shafer_MEA_dev_burst_rate: CCTE's Neural Network Formation Assay for Burst Rate, Shafer Lab (AID 2284042);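 further: potency for loss of burst rate below DMSO control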
How it was run: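 Primary rat cortical neurons on PEI-coated 48-well MEA plates (laminin added with cells at plating) (16 electrodes/well), exposed from plating to day 12, dosing renewed at DIV 5 and 9. Burst rate averaged over active electrodes, recorded DIV 5, 7, 9, 12, summarized as AUC; loss versus DMSO.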

[8] = CCTE_Shafer_MEA_dev_bursting_electrodes_number: CCTE's Neural Network Formation Assay for Number of Bursting Electrodes, Shafer Lab (AID 2284043; active means hit-call score of the fitted dose curve at least 0.9, where 1 is the maximum;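 further: potency is for loss of bursting electrodes relative to DMSO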)
How it was run: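 Rat cortical primary neurons, 48-well MEA, 16 electrodes/well; dosing DIV 0–12, re-dosed with full media change DIV 5, 9. Recordings DIV 5/7/9/12, AxIS adaptive spike detector; bursting electrode = ≥1 burst/2 min. AUC across days; loss of signal vs DMSO.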

[9] = CCTE_Shafer_MEA_dev_burst_duration_mean: CCTE's Neural Network Formation Assay for Mean Burst Duration, Shafer Lab (AID 2284045);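 further: curve fitted for loss meaning shorter burst duration than DMSO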
How it was run: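 Rat cortical cultures, 1.5 x 10^5 cells/well with laminin drop; continuous dosing days 0–12, media plus treatment refreshed DIV 5, 9. AxIS adaptive spike detection; mean single-electrode burst duration, AUC over four recordings, negative direction vs DMSO.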

[10] = CCTE_Shafer_MEA_dev_inter_network_spike_interval_mean: CCTE's Neural Network Formation Assay for Mean Inter-network Spike Interval, Shafer Lab (AID 2284047);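 further: potency for a decrease in mean inter-network spike interval below DMSO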
How it was run: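 Primary rat cortical neurons on 16-electrode MEA wells, exposed from plating day 0 through DIV 12, compound renewed at DIV 5 and 9 media changes. Mean interval between network-spike peaks recorded DIV 5, 7, 9, 12; collapsed as trapezoidal AUC, fitted downward versus DMSO.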

[11] = CCTE_Shafer_MEA_dev_network_spike_number: CCTE's Neural Network Formation Assay for Number of Network Spikes, Shafer Lab (AID 2284048);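 further: synchronized bursts across electrodes counted on days 5 7 9 12 and integrated as AUC; fit as a loss of signal meaning fewer network spikes than DMSO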
How it was run: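 Rat cortical primary cultures on 48-well MEA (16 electrodes/well); continuous exposure DIV 0–12, full medium and treatment exchange DIV 5, 9. Readout: network spike count, AxIS adaptive detection, recordings DIV 5/7/9/12 collapsed to AUC; loss-of-signal fit, DMSO baseline.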

[12] = CCTE_Shafer_MEA_dev_network_spike_peak: CCTE's Neural Network Formation Assay for Mean Number of Electrodes in Network Spike, Shafer Lab (AID 2284049);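 further: fitted for loss of signal meaning fewer electrodes in network spikes than DMSO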
How it was run: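 Network-spike peak electrode count from recordings on days 5, 7, 9 and 12 was combined as trapezoidal area under the curve. Rat cortical cultures were treated continuously from plating, with compound renewed at each feed (DIV 5, 9); fits versus DMSO.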

[13] = CCTE_Shafer_MEA_dev_spike_duration_mean: CCTE's Neural Network Formation Assay for Mean Spike Duration, Shafer Lab (AID 2284051);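 further: mean network spike duration pooled as area under curve over DIV 5 to 12 recordings; potency for a decrease in mean network spike duration versus DMSO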
How it was run: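 Primary rat cortical neurons on 16-electrode MEA wells (PEI-coated, laminin in plating drop), exposed from plating through DIV 12 with compound renewed at DIV 5 and 9. Mean network-spike duration recorded DIV 5, 7, 9, 12; trapezoidal AUC across days, DMSO baseline.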

[14] = CCTE_Shafer_MEA_dev_network_spike_duration_std: CCTE's Neural Network Formation Assay for Standard Deviation of Network Spike Duration, Shafer Lab (AID 2284052);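 further: area under curve of spike duration SD across recording days 5 to 12; hits are decreases in network spike duration SD versus DMSO vehicle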
How it was run: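 Primary rat cortical neurons on PEI-coated 16-electrode MEA wells, exposed from plating day 0 through day 12 with compound renewed at DIV 5 and 9. Network spike duration SD recorded on days 5, 7, 9, 12, collapsed as trapezoidal AUC; loss-of-signal fit versus DMSO.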

[15] = CCTE_Shafer_MEA_dev_per_network_spike_spike_number_mean: CCTE's Neural Network Formation Assay for Mean Number of Spikes in a Network Spike, Shafer Lab (AID 2284053);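 further: fitted as decrease in spikes per network spike relative to DMSO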
How it was run: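 Primary rat cortical neurons on 48-well, 16-electrode MEA plates were exposed from plating to DIV 12, with dosing renewed on DIV 5 and 9. Spikes per network spike (0.05 s peak window) were recorded on DIV 5, 7, 9 and 12 and collapsed as trapezoidal AUC versus DMSO.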

[16] = CCTE_Shafer_MEA_dev_per_network_spike_spike_percent: CCTE's Neural Network Formation Assay for Percent of Spikes in a Network Spike, Shafer Lab (AID 2284054)
How it was run: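 Read-out: percent of spikes falling in a 0.05 s window at network-spike peak, from spontaneous MEA recordings on days 5, 7, 9 and 12; trapezoidal AUC; loss of signal versus DMSO. Rat cortical cultures, compound present throughout.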

[17] = UKN5_HCS_SBAD2_cell_viability: Viability Assessment in the University of Konstanz (UKN) Leist Lab Neurite Outgrowth Assay in human iPSC-derived immature Dorsal Root Ganglia Neurons (UKN5) (AID 2284056)
How it was run: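 iPSC-derived immature peripheral neurons (SBAD2) seeded on Matrigel with CHIR99021, SU5402 and DAPT, dosed 1 h later for 24 h. Viability from Hoechst H-33342 and calcein-AM live staining, high-content imaging; bidirectional fit versus DMSO.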

[18] = CCTE_Shafer_MEA_dev_LDH: CCTE's Lactate Dehydrogenase Assay for Cytotoxicity in the Neural Network Formation Assay, Shafer Lab (AID 2284068; active means hit-call score of the fitted dose curve at least 0.9, where 1 is the maximum;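 further: exposure for twelve days from plating with re-dosing on DIV 5 and 9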)
How it was run: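 Primary rat cortical neurons were plated on PEI/laminin MEA plates and exposed from day 0 for twelve days, with compound renewed at DIV 5 and 9. Cytotoxicity was determined by spectrophotometric LDH assay relative to DMSO.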

[19] = UKN5_HCS_SBAD2_neurite_outgrowth: University of Konstanz (UKN) Leist Lab Neurite Outgrowth Assay in human iPSC-derived immature Dorsal Root Ganglia Neurons (UKN5) (AID 2284070); details: actives raise or lower the signal
How it was run: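 Neurite outgrowth is quantified as calcein-AM-labelled neurite area in human iPSC-derived peripheral neurons treated for 24 h, starting 1 h after plating in medium with CHIR99021 (1.5 uM), SU5402 (5 uM) and DAPT (5 uM).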

[20] = CCTE_Shafer_MEA_dev_AB: CCTE's Alamar Blue Assay for Cytotoxicity in the Neural Network Formation Assay, Shafer Lab (AID 2284083; active means hit-call score of the fitted dose curve at least 0.9, where 1 is the maximum;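 further: twelve days of exposure from plating with re-dosing on DIV 5 and 9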)
How it was run: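 Primary rat cortical neurons on PEI-coated 48-well MEA plates, 1.5 x 10^5 cells/well in laminin drop; compound exposure from day 0 of plating for twelve days, renewed at medium changes on DIV 5 and 9. Viability read as resazurin reduction by fluorescence, relative to DMSO.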

[21] = CCTE_Shafer_MEA_dev_mutual_information_norm: CCTE's Neural Network Formation Assay for Mutual Information Normalization, Shafer Lab (AID 2284091);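 further: mutual information between electrodes summarised as area under curve across four recording days; potency is for a decrease in mutual information relative to DMSO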
How it was run: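 Neurons from rat cortex were seeded at 1.5 x 10^5 cells/well onto PEI-coated MEAs in a laminin drop, then exposed to compound from day 0 for twelve days. Network recordings on four days gave mutual information, summarised by AUC relative to DMSO.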

[22] = CCTE_Shafer_MEA_dev_correlation_coefficient_mean: CCTE's Neural Network Formation Assay for Mean Correlation Coefficient, Shafer Lab (AID 2284093);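 further: well mean pairwise spike train correlation integrated as AUC over recording days 5 to 12; potency fitted for loss of correlation relative to DMSO vehicle wells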
How it was run: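 Spontaneous activity recorded on days 5, 7, 9 and 12 post-plating; pairwise spike correlations are averaged across active electrodes and collapsed to an area-under-curve. Rat cortical cultures are dosed from plating through 12 days, with compound renewed at media changes.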

[23] = UKN2_HCS_IMR90_neural_migration: University of Konstanz (UKN) Leist Lab Neural Crest Cell Migration Assay in human induced IMR90 Pluripotent Stem Cells (UKN2) (AID 2284204); details: actives raise or lower the signal
How it was run: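 Stopper-exclusion migration (cMINC), human iPSC-derived neural crest cells; N2-S + EGF/FGF; compound added 24 h post-stopper removal, 24 h exposure. Readout: calcein-AM/Hoechst 30 min, HCS fluorescence imaging; bidirectional fitting, DMSO baseline.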

[24] = UKN4_HCS_LUHMES_neurite_outgrowth: University of Konstanz (UKN) Leist Lab Neurite Outgrowth Assay in human LUHMES cells (UKN4) (AID 2284206); details: actives raise or lower the signal
How it was run: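 Neurite area in dopaminergic-model LUHMES neurons is measured by high-content imaging of calcein-AM after 24 h treatment starting shortly after day-2 replating; Hoechst staining tracks viability.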

[25] = IUF_NPC1b_proliferation_BrdU_72hr: Leibniz Research Institute for Environmental Medicine (IUF) 72-hour Neural Progenitor Cell Bromodeoxyuridine (BrdU) Proliferation Assay (NPC1b) (AID 2284207)
How it was run: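 Luminescent BrdU ELISA measured DNA synthesis during the last 16 h of a 72 h exposure of primary human neural progenitor spheres grown with EGF and FGF. Signal was fitted relative to DMSO controls.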

[26] = IUF_NPC1a_proliferation_area_72hr: Leibniz Research Institute for Environmental Medicine (IUF) 72-hour Neural Progenitor Cell Proliferation Area Assay (NPC1a) (AID 2284208)
How it was run: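 Proliferation read as increase in sphere area by phase-contrast imaging over 72 h continuous compound exposure (no renewal) of hNPC spheres grown with EGF/FGF at 37C, 5% CO2. Growth-factor withdrawal served as positive control; DMSO as baseline.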

Measured: AC50

C[n+]1ccc(-c2cc[n+](C)cc2)cc1
active: [4] 2290 nM | [5] 1710 nM | [6] 1250 nM | [7] 2290 nM | [8] 1180 nM | [9] 2290 nM | [10] 760 nM | [11] 2310 nM | [12] 1380 nM | [13] 1150 nM | [14] 1420 nM | [15] 1440 nM | [16] 1810 nM | [18] 1710 nM | [19] 202000 nM | [20] 2340 nM | [21] 2290 nM | [22] 1630 nM | [24] 189000 nM
inactive: [1] | [2] | [3] | [17] | [23] | [25] | [26]
